These results are taken from PubChem BioAssay AID1645855 (Buhrlage Lab, Dana-Farber Cancer Institute and Novartis …, 2021).

The campaign covered roughly 47,000 compounds. About 3,100 (6.6%) were called active. The list comes from a sample in which actives are over-represented; it also holds similar structures and randomly drawn compounds. A number with no mark means an inactive call. No stated cut-off is given here; in the data, active means inhibition above about 30%; inactive means the rest.

Sequence of Ubiquitin carboxyl-terminal hydrolase 17-like protein 5 (Homo sapiens) (A8MUK1 whole entry, looked up): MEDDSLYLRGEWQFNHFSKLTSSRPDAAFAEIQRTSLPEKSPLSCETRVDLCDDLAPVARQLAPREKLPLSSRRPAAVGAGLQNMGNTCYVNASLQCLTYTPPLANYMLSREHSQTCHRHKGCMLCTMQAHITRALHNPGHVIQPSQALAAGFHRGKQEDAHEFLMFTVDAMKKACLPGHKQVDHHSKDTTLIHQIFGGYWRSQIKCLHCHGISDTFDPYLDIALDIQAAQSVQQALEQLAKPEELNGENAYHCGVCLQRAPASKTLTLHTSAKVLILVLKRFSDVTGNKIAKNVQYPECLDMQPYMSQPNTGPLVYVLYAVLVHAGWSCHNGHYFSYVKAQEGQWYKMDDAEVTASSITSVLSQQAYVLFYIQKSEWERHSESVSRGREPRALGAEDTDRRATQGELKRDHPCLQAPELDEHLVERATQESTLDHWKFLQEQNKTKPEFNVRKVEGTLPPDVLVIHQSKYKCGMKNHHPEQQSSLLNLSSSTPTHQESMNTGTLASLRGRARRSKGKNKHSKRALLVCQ

This test addresses Ubiquitin carboxyl-terminal hydrolase 17-like protein 5 (Homo sapiens) (UniProt A8MUK1). In words: inhibitors of human USP17 deubiquitinase (AID 1645855). As to conditions: purified USP17, Ub-rhodamine cleavage fluorescence, 3 h; at 50 µM; hits give high values.
As for `Cc1sc(NC(=O)c2ccccn2)nc1-c1ccc2c(c1)CCN2C(=O)C(C)C`, the inhibition is -11.3%. With `Cn1c(CCNC(=O)c2ccc(C(C)(C)C)cc2)nc2cccnc21`, the inhibition is -167%.

For the compound `Cc1c(Cl)cccc1NC(=O)CCn1cnc2ccccc2c1=O`, the inhibition is 55.3% (active).

Regarding `Cc1ccccc1NC(=O)Cc1csc2nc(-c3ccc(F)cc3)cn12`, the inhibition was 86% (active). Consider `Cc1cccc(N2CC(C)Cn3c2nc2c3c(=O)n(CC(=O)OCc3ccccc3)c(=O)n2C)c1` (stereo not given), for which the inhibition is -3.33%. Regarding `Cc1noc(-c2ccc3nnc(CC(=O)Nc4ccc(C)c(F)c4)n3c2)n1`, the inhibition was -2.57%.

Take `CCN1[C@H]2CCN(C(=O)C3(C#N)CC3)CC[C@@H]2Oc2ccccc2S1(=O)=O`: the inhibition is -12.7%. Consider `COCCNC(=O)C(Cc1ccccc1)N1Cc2ccccc2C1=O` (stereo not given), for which the inhibition is 4.85%. To `O=C(COC(=O)C1CCN(S(=O)(=O)c2c(Cl)cccc2Cl)CC1)Nc1ccc2c(c1)CCC2` belongs 0.533%. As to `O=C(Nc1ccc2c(c1)OCO2)c1sc2cc(Cl)ccc2c1Cl`, the inhibition is -7.31%. With `O=C(COc1cccc2ccc(N3CCC(Cc4ccccc4)CC3)nc12)Nc1cccc(F)c1`, the inhibition is 46.2% (active). Take `COc1cccc(NC(=O)Cn2c(C)cc(C)c2-c2nc(C(C)C)no2)c1`: the inhibition was -2.06%. To `O=C(CN1C(=O)C2CCCC2=Nc2ccccc21)Nc1ccc(F)cc1F` (stereo not given) belongs 59.2% (active); to `CC(=O)c1ccc(NC(=O)C(C)Sc2nnc(COc3ccc(C)cc3)n2Cc2ccccc2)cc1` (stereo not given), 7.66%. On to `O=C(Cc1ccc(F)cc1)Nc1ccccc1Cc1ccccc1`, for which the inhibition was 27.4%. Under `FC(F)(F)Oc1ccc2[nH]c3c(c2c1)CNCC3` stands 7.52%.

`COc1cccc(C(=O)N2CCN(c3nc(-c4ccc(Cl)cc4)no3)CC2)c1OC`: the inhibition was 8.11%. To `COCCCNC(=O)[C@H](Cc1ccccc1)NC(=O)N1CCn2c1nc1ccccc12` belongs -0.405%; to `CC(CCc1ccccc1)NC(=O)c1cc2cc(Oc3ccccc3)ccc2[nH]1` (stereo not given), 32.3% (active); to `Cc1nnc(OCC(=O)Nc2ccc(OC(F)(F)F)cc2)c2ccccc12`, 77.7% (active).

In the case of `CNc1nc2c(c(=O)n1-c1ccccc1OC)CCN(C(=O)N1CCOCC1)C2`, the inhibition is -2.32%.

On to `COc1ccc(-c2[nH]c3ccccc3c2SCCNC(=O)c2ccc(S(=O)(=O)N3CCOCC3)cc2)cc1`, for which the inhibition is 56.7% (active).

`O=C(c1ccc(N2CCCC2)nn1)N1CCN(c2ccccn2)CC1`: the inhibition was -6.98%.

For the compound `Cc1ccc(NC(=O)CCOc2ccccc2)cc1S(=O)(=O)Nc1ccccc1Cl`, the inhibition is 39.7% (active). To `O=C(C1CCN(S(=O)(=O)c2ccc(Cl)cc2)CC1)N1CC[C@@]2(O)CCCC[C@H]2C1` belongs -1.48%; to `O=C(CSc1nccn1C1CCCCC1)Nc1ccccc1F`, 20.2%.

Regarding `COC(=O)c1sc(-c2ccccc2)cc1NC(=O)c1ccc(C)cc1`, the inhibition was 8.72%. On to `Cc1ccc(Cc2nnc(C(=O)NC(C)c3ccccc3)o2)cc1` (stereo not given), for which the inhibition is 4.41%. To `CC1CCc2c(cnc3c(C(=O)NCCc4ccccc4)cnn23)C1` (stereo not given) belongs -1.68%; to `CSc1cccc(NC(=O)CCc2ccc3nc[nH]c3c2)c1`, -17.1%; to `Cc1nc2cc(C(=O)NCc3ccccn3)ccc2n1-c1cccc(F)c1`, 0.0347%. As for `Cc1nn(C)c(C)c1CN(C(=O)Cn1cc(C(C)C)nn1)C1CC1`, the inhibition was -1.87%. As for `O=C1CCC(=O)N(O)CCCCCNC(=O)CCC(=O)N(O)CCCCCNC(=O)CCC(=O)N(O)CCCCCN1`, the inhibition is 23.5%. `COc1cc(NC(=O)c2noc3c2CCc2sccc2-3)cc(OC)c1`: the inhibition is 48.3% (active). With `Cn1cc(CCNC(=O)c2cc3ccccc3[nH]2)c2cccnc21`, the inhibition is -17.1%. With `COc1c(O)c2c3c(c1O)C(=O)[C@@]1(O)C(=C3C(C)=CC2=O)O[C@@H](C)C1(C)C`, the inhibition is 37.6% (active). For the compound `CCCCn1c(=O)[nH]c2cc(-c3nc(-c4ccccn4)no3)ccc2c1=O`, the inhibition is -20.4%. For the compound `O=C1CN(C(=O)c2cccc3ccccc23)C(c2ccc(F)cc2)c2cc(Br)ccc2N1` (stereo not given), the inhibition was 2.94%.

As for `O=C(CN1CCC(Nc2nc3c(c(=O)[nH]2)CCCC3)CC1)Nc1ccccc1[N+](=O)[O-]`, the inhibition was 14%. As for `CC(C)Cc1noc(CN2CCC3(CC2)CC3c2nnc(-c3cccc(F)c3)o2)n1` (stereo not given), the inhibition was 0.0905%. On to `CCOc1ccccc1NC(=O)Cn1c(=O)n(-c2ncccc2C(=O)OC)c(=O)c2cccnc21`, for which the inhibition was -0.0478%. For the compound `Cc1ccc(NC(=O)c2ccc3c(c2)N(S(C)(=O)=O)CC3)cc1C`, the inhibition was -24.5%. `CCC(=O)c1ccc(OCC(=O)Nc2ccc3nc(C)sc3c2)cc1`: the inhibition is 5.34%. Under `O=C(c1sc2cnccc2c1-n1cccc1)N1CCc2ccccc2C1` stands 8.13%.

As for `COc1ccc(-c2noc(C3(c4ccccc4)CCOCC3)n2)cc1`, the inhibition was 19.3%. For the compound `CC(C)NC(=O)N1CCCN(C2CCN(Cc3ccccc3)C2=O)CC1` (stereo not given), the inhibition was -36.9%. On to `O=C(NCC1CC1)c1nc(-c2ccc3[nH]ccc3c2)no1`, for which the inhibition is -9.5%.

With `COc1ccc(-c2nc(C3CC(=O)N(c4ccccc4)C3)no2)cc1` (stereo not given), the inhibition is 7.38%. Regarding `COc1ccc(NS(=O)(=O)c2cc(NC(=O)/C=C/c3cccc(OC)c3)ccc2OC)cc1`, the inhibition is -3.35%. Consider `COc1ccccc1CNCc1c(C(=O)O)c(C)n(-c2ccccc2)c1C`, for which the inhibition was 6.79%. As for `COc1cccc(CNS(=O)(=O)c2cc3[nH]c4c(c3cc2C)C(=O)CCC4)c1`, the inhibition is -25.1%. Take `COCC(=O)OCc1cc(=O)oc2cc(O)ccc12`: the inhibition was 14.9%. Under `O=C(NCCc1c[nH]c2ccccc12)c1cc2cc(Cl)ccc2o1` stands 23%. `CN(C)CCO[C@H]1CN(C(=O)c2cccnc2)[C@@H]2CCCO[C@H]12`: the inhibition was -13.9%. For the compound `COc1ccc2[nH]c3c(c2c1)CCN1C(=O)N([C@@H](C)C(=O)NCC(=O)O)C(=O)[C@]31C`, the inhibition was 9.34%.

By inhibition is commonly meant the change of the read-out against control, counted positive when it falls.
